Measurements reported in paper PMC4336329 (PLoS ONE, 2015).
The whole screen tested about 310,000 compounds, of which about 14,000 (4.5%) showed an effect of 50% or more. The effect is printed as a negative number. The sample holds strong results, similar compounds and a random draw of the others, so the mix is not that of the screen.

target: human ether-à-go-go-related gene (hERG) potassium channel (human, UniProt Q12809); test: primary screen, population patch clamp on CHO cells stably expressing hERG; higher = less effect of the substance
Sequence (Q12809 whole entry, looked up): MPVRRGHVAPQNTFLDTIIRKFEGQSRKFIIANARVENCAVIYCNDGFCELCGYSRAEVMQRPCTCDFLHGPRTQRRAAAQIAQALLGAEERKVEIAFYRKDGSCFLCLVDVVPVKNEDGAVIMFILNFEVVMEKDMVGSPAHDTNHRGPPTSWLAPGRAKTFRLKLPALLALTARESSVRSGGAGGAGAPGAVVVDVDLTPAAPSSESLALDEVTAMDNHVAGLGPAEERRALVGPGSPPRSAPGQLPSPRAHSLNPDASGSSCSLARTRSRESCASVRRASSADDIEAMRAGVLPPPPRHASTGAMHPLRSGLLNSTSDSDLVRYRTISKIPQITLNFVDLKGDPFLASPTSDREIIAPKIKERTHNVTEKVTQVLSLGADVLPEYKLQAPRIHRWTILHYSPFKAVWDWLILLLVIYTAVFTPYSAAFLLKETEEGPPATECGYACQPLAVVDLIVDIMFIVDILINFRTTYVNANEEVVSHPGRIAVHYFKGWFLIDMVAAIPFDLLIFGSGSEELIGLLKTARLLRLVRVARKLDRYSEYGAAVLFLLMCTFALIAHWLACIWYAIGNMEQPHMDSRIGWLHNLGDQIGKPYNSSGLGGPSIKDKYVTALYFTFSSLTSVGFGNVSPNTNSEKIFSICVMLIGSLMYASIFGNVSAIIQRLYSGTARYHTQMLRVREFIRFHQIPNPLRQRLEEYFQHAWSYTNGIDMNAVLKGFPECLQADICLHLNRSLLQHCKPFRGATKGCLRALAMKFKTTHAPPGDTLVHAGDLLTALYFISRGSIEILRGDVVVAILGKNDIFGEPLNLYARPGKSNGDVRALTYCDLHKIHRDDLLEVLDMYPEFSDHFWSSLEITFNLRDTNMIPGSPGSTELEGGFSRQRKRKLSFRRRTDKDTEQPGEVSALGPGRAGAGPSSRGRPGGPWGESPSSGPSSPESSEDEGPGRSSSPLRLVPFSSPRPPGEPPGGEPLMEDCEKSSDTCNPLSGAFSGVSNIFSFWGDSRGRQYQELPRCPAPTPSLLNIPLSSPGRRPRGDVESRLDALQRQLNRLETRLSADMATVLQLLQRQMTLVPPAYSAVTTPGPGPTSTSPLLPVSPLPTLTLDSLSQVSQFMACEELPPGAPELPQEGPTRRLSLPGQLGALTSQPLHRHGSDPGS
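Also: peak tail current of the secondary pulse compared with the same well before compound.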

Compared with COc1ccc(C(=O)N=c2sc3c(C)ccc(OC)c3n2C)cc1, CN=C(Nc1ccccc1OC)SC1CC(=O)N(c2ccc(C(=O)OC)cc2)C1=O (centres unmarked) is lower in “hERG current change (%, negative = inhibition) at 10uM” value: 6.32% for the first, -12.5% for the second.

Compared with CCCC(=O)Nc1ccc(C(=O)NNC(=O)c2cccs2)cc1, CCOC(=O)C(NC(=O)Nc1ccc(C(N)=O)cc1)(c1ccccc1)C(F)(F)F (centres unmarked) is lower in “hERG current change (%, negative = inhibition) at 10uM” value: 12.2% for the first, -14.6% for the second.

Compared with CC1(C)COC(c2coc3ccccc3c2=O)OC1, CC1(C)CC(=O)c2sc(NC(=O)c3ccccc3)nc2C1 is lower in “hERG current change (%, negative = inhibition) at 10uM” value: 3.85% for the first, 2.82% for the second.

First: Oc1c(N=NC(=S)Nc2ccccc2F)c2ccccc2n1Cc1ccc(F)cc1
Second: O=C(CCN1C(=O)/C(=C/c2ccccc2F)SC1=S)NCCc1ccc(O)cc1
The “hERG current change (%, negative = inhibition) at 10uM” value of the first is higher: 18.7% for the first, 14.1% for the second.

Compared with O=C(c1cccc(Br)c1)N1CCN(c2ccccn2)CC1, O=C(NCC(=O)N1CCN(c2ccccc2)CC1)c1ccc(Br)o1 is lower in “hERG current change (%, negative = inhibition) at 10uM” value: -4.19% for the first, -39.9% for the second.

First: OCCC1CN(Cc2cccn2-c2ccccn2)CCN1C1CCCC1 (centres unmarked)
Second: OCCC1CN(Cc2cccn2-c2ccccn2)CCN1C1CCCCC1 (centres unmarked)
The “hERG current change (%, negative = inhibition) at 10uM” value of the first is higher: -18.9% for the first, -57.1% for the second.

Compared with Cc1ccc(CN2CCN(Cc3cccn3-c3ccccn3)CC2CCO)o1 (centres unmarked), Cc1ccc(CN2CCN(Cc3cccn3-c3ccc(Cl)cn3)CC2CCO)o1 (centres unmarked) is higher in “hERG current change (%, negative = inhibition) at 10uM” value: -66.1% for the first, -23.3% for the second.

First: OCCC1CN(Cc2cccn2-c2ccccn2)CCN1Cc1ccccc1 (centres unmarked)
Second: Cc1ccc(CN2CCN(Cc3cccn3-c3ccccn3)CC2CCO)cc1 (centres unmarked)
The “hERG current change (%, negative = inhibition) at 10uM” value of the first is higher: -76.5% for the first, -82% for the second.

Compared with Cc1ccc(CN2CCN(Cc3cnc(N(C)C)s3)CC2CCO)o1 (centres unmarked), Cc1ccc(CN2CCN(Cc3ccccn3)CC2CCO)cc1 (centres unmarked) is lower in “hERG current change (%, negative = inhibition) at 10uM” value: 6.05% for the first, -47.9% for the second.

Going from OCCC1CN(Cc2cccn2-c2ncccn2)CCN1C1CCCC1 (centres unmarked) to Cc1c(C(=O)N2CCN(c3ncccn3)CC2)oc2ccc(Cl)cc12, the “hERG current change (%, negative = inhibition) at 10uM” value falls from -6.11% to -23.3%.

Going from Cc1onc(-c2c(F)cccc2Cl)c1C(=O)ONC(=O)c1ccccc1 to O=C(Nc1cccnc1)/C(N=Nc1c(Cl)cccc1Cl)=C(\O)c1ccccc1, the “hERG current change (%, negative = inhibition) at 10uM” value rises from 8.85% to 18.8%.

Going from CC(=O)Nc1ccc(S(=O)(=O)N(CC(=O)O)Cc2ccccc2)cc1 to COc1ccccc1CCC(=O)Nc1ccc(S(=O)(=O)Nc2cc(C)nc(C)n2)cc1, the “hERG current change (%, negative = inhibition) at 10uM” value rises from -12.6% to 12%.

Compared with CC1CN(C(=O)C2CC(=O)N(c3ccc(Cl)cc3)C2)CC(C)O1 (centres unmarked), O=C(Nc1ccc(Cl)cc1)N1CCN(C(=O)C2CCCO2)CC1 (centres unmarked) is higher in “hERG current change (%, negative = inhibition) at 10uM” value: -13.3% for the first, 14.9% for the second.

Compared with COC(=O)c1ccc(/C=N\N2CCN(Cc3ccc(C)cc3)CC2)cc1, Cc1ccc2oc(C(=O)N3CCN(Cc4ncccc4C)CC3)c(C)c2c1 is lower in “hERG current change (%, negative = inhibition) at 10uM” value: 9.51% for the first, -78.3% for the second.

Compared with COC(=O)c1cc(Cl)c(NC(=O)/C=C/c2ccc(Cl)cc2)cc1OC, CN(C)c1ccc(NC(=S)NC(=O)/C=C/c2ccc(Cl)cc2)cc1 is higher in “hERG current change (%, negative = inhibition) at 10uM” value: -15.7% for the first, 2.39% for the second.

Going from Fc1ccc(Br)cc1C1C=C(c2ccc(Br)s2)Nc2ncnn21 (centres unmarked) to CC1CCc2cc(F)ccc2N1C(=O)c1ccncc1 (centres unmarked), the “hERG current change (%, negative = inhibition) at 10uM” value falls from 9% to 7.7%.

Going from COCCCNC(=O)c1ccc(CS(=O)(=O)c2ccccc2C)o1 to O=C(NCC(=O)N1CCN(c2ccccc2F)CC1)c1ccc(Br)o1, the “hERG current change (%, negative = inhibition) at 10uM” value falls from 7.74% to -39.1%.

Going from O=C(NCc1cccnc1)C1c2ccccc2C(=O)N1C1CCCCCC1 (centres unmarked) to O=C(O)C(=O)O.c1ccc(CNC2=NCCCC2)cc1, the “hERG current change (%, negative = inhibition) at 10uM” value falls from 2.21% to 1.76%.

First: O=C(O)c1cccc2c1NC(C(=O)O)C1CC(Sc3ccccc3[N+](=O)[O-])C(Cl)C21 (centres unmarked)
Second: CCOc1cc(CNCCc2ccccc2F)ccc1OC.O=C(O)C(=O)O
The “hERG current change (%, negative = inhibition) at 10uM” value of the first is higher: -0.458% for the first, -42.1% for the second.

Compared with Cc1ccc2c(C)c(C(=O)N3CCN(Cc4ccccn4)CC3)oc2c1C, Cc1cc2oc(C(=O)N3CCN(CCc4ccccn4)CC3)c(C)c2cc1C is higher in “hERG current change (%, negative = inhibition) at 10uM” value: -23.1% for the first, -21.2% for the second.

Going from Cc1ccc2oc(C(=O)N3CCN(CCO)CC3)c(C)c2c1 to Cc1ccc2oc(C(=O)N3CCN(Cc4nccn4C)CC3)c(C)c2c1, the “hERG current change (%, negative = inhibition) at 10uM” value falls from 13.7% to -41.3%.

First: Cc1c(C(=O)N2CCN(CCc3ccccn3)CC2)oc2ccc(Cl)cc12
Second: Cc1c(C(=O)N2CCN(CCc3ccccn3)CC2)oc2ccc(F)cc12
The “hERG current change (%, negative = inhibition) at 10uM” value of the first is lower: -81.1% for the first, -72.1% for the second.

Going from Cc1c(C(=O)N2CCN(C(=O)c3ccccc3)CC2)oc2ccc(F)cc12 to Cc1cc(C(=O)N2CCN(c3ccc(F)cc3)CC2)on1, the “hERG current change (%, negative = inhibition) at 10uM” value rises from -44.8% to -14.5%.

Going from CC(C)CN(C(=O)c1ccc(S(=O)(=O)N2CCCC2)cc1)C1CCS(=O)(=O)C1 (centres unmarked) to Cc1ccc(C(=O)N2CCN(C(=O)N3CCOCC3)CC2)cc1, the “hERG current change (%, negative = inhibition) at 10uM” value falls from -3.52% to -5.64%.

Going from Cc1cccc(NC(=O)C(=O)NCc2ccc3c(c2)OCO3)c1C to Cc1ccc(Cl)cc1N1CCN(C(=O)CNC(=O)c2ccc(Br)o2)CC1, the “hERG current change (%, negative = inhibition) at 10uM” value falls from -16.5% to -55.9%.

Going from CCN(CC)C(=O)Oc1nnc(SC(C)C)n1-c1ccc(Cl)c(Cl)c1 to CCOc1ccc(C(=O)Nn2cnnc2)cc1OCC, the “hERG current change (%, negative = inhibition) at 10uM” value falls from -7.2% to -70.4%.

First: Cc1ncoc1C(=O)N1CCCC(C(=O)c2cccc(OC(C)C)c2)C1 (centres unmarked)
Second: COc1cccc(CNC(=O)CCC2CCCN(C(=O)CCc3c(C)noc3C)C2)c1 (centres unmarked)
The “hERG current change (%, negative = inhibition) at 10uM” value of the first is higher: 10.3% for the first, -2.56% for the second.

Compared with Cc1ccc(C)c(C(C)NC(=O)C2CCCO2)c1 (centres unmarked), Cc1cc(C(=O)N2CCN(c3cc(Cl)ccc3C)CC2)on1 is lower in “hERG current change (%, negative = inhibition) at 10uM” value: 17.6% for the first, -58.7% for the second.

Compared with O=C(NCC(=O)N1CCN(c2ccccc2O)CC1)c1ccc(Br)o1, O=C(NCC(=O)N1CCN(c2cccc(Cl)c2)CC1)c1ccc(Br)o1 is lower in “hERG current change (%, negative = inhibition) at 10uM” value: -4.93% for the first, -78.4% for the second.

First: CC(=O)N1CCN(C(=O)CNC(=O)c2ccc(Br)o2)CC1
Second: Cc1ccc(Cl)cc1N1CCN(C(=O)c2noc(C)c2[N+](=O)[O-])CC1
The “hERG current change (%, negative = inhibition) at 10uM” value of the first is higher: 22.2% for the first, 1.15% for the second.

Going from Cc1ccc(CN2CCc3[nH]c(=O)[nH]c(=O)c3C2)cc1 to Cc1ccc(C(c2nnnn2Cc2cccs2)N2CCN(C(=O)c3ccco3)CC2)cc1 (centres unmarked), the “hERG current change (%, negative = inhibition) at 10uM” value falls from 17.5% to -62.5%.

First: S=C(Nc1ccc(Oc2ccc(NC(=S)NC3CCCCC3)cc2)cc1)NC1CCCCC1
Second: Cc1cccc(N(C(=O)Cc2cccs2)C(C(=O)NC2CCCC2)c2ccncc2)c1 (centres unmarked)
The “hERG current change (%, negative = inhibition) at 10uM” value of the first is higher: 17.6% for the first, 8.83% for the second.

Going from COC(=O)c1ccccc1Oc1nc(Cl)cc(OC)n1 to COc1ccc(C(=O)Nn2cnnc2)cc1OC, the “hERG current change (%, negative = inhibition) at 10uM” value rises from -12.1% to 14.6%.

Compared with O=C(NCc1ccco1)C(=O)NCC(c1ccco1)N1CCOCC1 (centres unmarked), CC(C)C(c1nnnn1Cc1cccs1)N1CCN(C(=O)c2ccco2)CC1 (centres unmarked) is lower in “hERG current change (%, negative = inhibition) at 10uM” value: 13% for the first, -31.6% for the second.

First: O=C(COc1cccc2cccnc12)Nc1ccccc1N1CCOCC1
Second: CCCNC(=O)c1ccc(N2CCC3(CC2)CC(c2cccc(Br)c2)=NO3)c(NC(=O)c2c(Cl)cccc2Cl)c1
The “hERG current change (%, negative = inhibition) at 10uM” value of the first is lower: -37.7% for the first, 5.92% for the second.

Going from COc1ccccc1CCNCc1ccc(OC)c(OCc2ccccc2)c1 to COc1ccc(CNCCc2ccc(Cl)cc2)cc1OCc1ccccc1, the “hERG current change (%, negative = inhibition) at 10uM” value falls from -71.9% to -75.6%.

Compared with CCOc1cc(CNCc2ccccc2)ccc1OCc1ccc(Cl)cc1.Cl, COc1cc(CNCCc2ccccc2)ccc1OCC(N)=O.Cl is higher in “hERG current change (%, negative = inhibition) at 10uM” value: -33.1% for the first, -17.4% for the second.

Going from COc1ccc(CNCCc2ccccc2)cc1OCC(N)=O to COc1ccc(CCNS(=O)(=O)c2ccc3oc(C(=O)O)c(C)c3c2)cc1OC, the “hERG current change (%, negative = inhibition) at 10uM” value rises from -12% to 0.0936%.

First: COc1ccccc1-n1ccnc1SCC(=O)NC(C)(C)C
Second: Cc1cccc(-n2c(SCc3cc(=O)n4ccsc4n3)nc3ccccc3c2=O)c1
The “hERG current change (%, negative = inhibition) at 10uM” value of the first is higher: 13.3% for the first, -5.76% for the second.

First: CC(=O)NNC(=O)c1csc(Cc2c(Cl)sc3ccc(Cl)cc23)n1
Second: CNC(=O)NNC(=O)c1csc(Cc2c(Cl)sc3ccc(Cl)cc23)n1
The “hERG current change (%, negative = inhibition) at 10uM” value of the first is higher: -19.6% for the first, -52.1% for the second.

Compared with CNC(=O)c1csc(Cc2c(Cl)sc3ccc(Cl)cc23)n1, Cc1cc(/C=N/n2cnnc2)c(C)n1-c1cccc(Cl)c1 is lower in “hERG current change (%, negative = inhibition) at 10uM” value: -2.3% for the first, -22.2% for the second.

First: O=C(Nc1cccnc1)/C(N=Nc1cccnc1)=C(\O)c1ccccc1
Second: O=C(Nc1cccnc1)/C(N=Nc1ccc(Cl)c(C(F)(F)F)c1)=C(\O)c1ccccc1
The “hERG current change (%, negative = inhibition) at 10uM” value of the first is lower: -53% for the first, 29.3% for the second.

Compared with CCOc1cc(C(=O)Nn2cnnc2)cc(OCC)c1OCC, CC(C)CCn1nnnc1C(c1ccc(F)cc1)N1CCN(C(=O)c2ccco2)CC1 (centres unmarked) is lower in “hERG current change (%, negative = inhibition) at 10uM” value: 13.8% for the first, -38.1% for the second.

First: O=C(c1ccco1)N1CCN(C(c2ccc(F)cc2)c2nnnn2CC2CCCO2)CC1 (centres unmarked)
Second: Cl.O=C(c1ccco1)N1CCN(C(c2ccc(F)cc2)c2nnnn2Cc2cccs2)CC1 (centres unmarked)
The “hERG current change (%, negative = inhibition) at 10uM” value of the first is higher: -13.7% for the first, -57% for the second.

O=C(c1ccco1)N1CCN(C(c2ccccc2)c2nnnn2Cc2cccs2)CC1 (centres unmarked) was tested, and the “hERG current change (%, negative = inhibition) at 10uM” value was -38.9%.
